A selection: hits, their analogues and other compounds. The true share with any hit is near 12%.
HP1b chromo inh – HP1-beta chromodomain-methylated histone interaction inhibition. Potency, µM (highest dose often 114 µM), most hits filed as inhibitors. AlphaScreen HP1-beta / biotin-H3K9me3 peptide binding. 390,000 tested, 0.56% active; further: nearly all actives have a fitted effect of over 70% in size
Target sequence (P83916 whole entry, looked up): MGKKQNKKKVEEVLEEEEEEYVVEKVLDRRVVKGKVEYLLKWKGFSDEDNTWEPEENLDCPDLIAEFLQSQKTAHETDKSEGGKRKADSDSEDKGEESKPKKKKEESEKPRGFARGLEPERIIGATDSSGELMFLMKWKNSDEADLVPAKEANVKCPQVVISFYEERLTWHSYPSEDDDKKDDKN
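Compound inhibition of the preformed complex between 50 nM HP1-beta and 50 nM biotinylated H3K9me3 peptide was read by AlphaScreen. Buffer was PBS pH 7.4 with 0.01% Tween-20. Incubations ran 30 min at room temperature, with 10 ug/mL donor/acceptor beads.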
JMJD2A Tudor – blocks the human JMJD2A Tudor domain; O75164; 390,000 tested, 4.4% active; AlphaScreen JMJD2A-Tudor / H3K4me3 peptide binding; Potency, µM (highest dose often 114 µM), hits mostly inhibitors; further: nearly all actives have a fitted effect of over 50% in size
G9a block – G9a (human) methyltransferase inhibition. G9a H3K9 monomethylation, AlphaScreen, 2 h. Q96KQ7. AID 504332. 350,000 tested, 8.8% active. Potency, µM (titrated, usually from 102 µM), usual class: inhibitors; further: nearly all actives have a fitted effect of over 75% in size
Target sequence (Q96KQ7 913-1193 limits assumed): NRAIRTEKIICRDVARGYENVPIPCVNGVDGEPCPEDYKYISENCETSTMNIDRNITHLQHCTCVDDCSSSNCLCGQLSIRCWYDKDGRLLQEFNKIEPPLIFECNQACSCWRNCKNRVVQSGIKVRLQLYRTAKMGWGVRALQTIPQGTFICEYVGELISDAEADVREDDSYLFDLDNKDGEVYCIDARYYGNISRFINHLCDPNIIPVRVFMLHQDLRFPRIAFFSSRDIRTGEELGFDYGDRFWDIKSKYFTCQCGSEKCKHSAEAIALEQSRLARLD
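Compounds were preincubated with 20 nM G9a for 15 min, after which biotinylated H3K9 peptide (500 nM) and SAM (20 uM) started a 2 h room-temperature reaction. Monomethylated product was quantified by antibody-based AlphaScreen chemiluminescence.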
BAZ2B block – blocks human BAZ2B. 360,000 tested, 4.4% active. AID 504333. Potency, µM (doses to about 114 µM), most hits filed as inhibitors. AlphaScreen BAZ2B-H3K14Ac peptide displacement; further: nearly all actives have a fitted effect of over 60% in size
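AlphaScreen displacement: compounds (up to 110uM) incubated 30 min at room temperature with a preformed 50 nM BAZ2B/50 nM biotinylated H3K14Ac peptide complex in PBS pH 7.4 with Tween-20. Donor and acceptor beads at 10 ug/mL final added, 20 min light-protected before reading.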
Sfp inh – blocks B. subtilis Sfp PPTase activity. Q9F4F7. Biochemical Sfp PPTase activity, qHTS. Potency, µM, hits mostly inhibitors. 310,000 tested, 3.5% active. AID 1490;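 further: the enzyme is Sfp with the accession as filed and its product quenches rhodamine fluorescence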
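Fluorescence-quenching assay with 15 nM Sfp, 5 uM rhodamine-CoA and 12.5 uM BHQ-2-labelled ybbR peptide in pH 7.6 Hepes/MgCl2 buffer. Enzyme was pre-incubated with compound for 15 min at room temperature. Rate was taken from the 30-min fluorescence change (525/598 nm).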
Each line names hits and unclear results; the compound was inactive in the other large screens; ! = not confirmed by another sample. The call rests on the fitted dose curve; in most records, active means well fitted curve in the direction sought with a large enough effect; inconclusive means small, poorly fitted or top-dose-only effect, or another doubt; inactive means no such curve, though single readings can be large; an effect the other way counts as inactive or inconclusive.

Nc1c(C(=O)c2ccccc2)sc2snc(SCC(=O)c3ccccc3)c12	Sfp inh 40µM
CN(C)c1ccc(NS(=O)(=O)c2ccc(-c3csnn3)cc2)cc1	HP1b chromo inh inconclusive, JMJD2A Tudor 50µM, G9a block 40µM, BAZ2B block 56µM
Nc1nnc(SCC(=O)OCC(=O)c2ccccc2Br)s1	G9a block 40µM
COc1cc(OC)c(OC)cc1CN1CCN(Cc2cccn2C)CC1	HP1b chromo inh 25.1µM, JMJD2A Tudor 3.55µM, G9a block 3.55µM, BAZ2B block 39.8µM, Sfp inh 50.1µM
O=C(COc1ccc(Br)cc1)Nc1ccc(NC(=O)c2ccccc2)cc1	none (no result: G9a block)
COc1ccc(CNc2ncncc2-c2ccoc2)c(OC)c1	none (no result: HP1b chromo inh, JMJD2A Tudor, BAZ2B block)
O=C1CC(c2ccccc2)CC2=C1C1(CCCCC1)N=C(Nc1nc3ccccc3o1)N2 (centres undefined)	none (no result: HP1b chromo inh, G9a block, BAZ2B block, Sfp inh)
COc1cc(C(=O)N2CCNC(=O)C2CC(=O)Nc2ccc(C)c(C)c2)cc(OC)c1OC (centres undefined)	none (no result: Sfp inh)
Fc1ccc([C@H]2CCNC[C@H]2COc2ccc3c(c2)OCO3)cc1	none (no result: HP1b chromo inh, JMJD2A Tudor, G9a block, BAZ2B block)
CCOC(=O)C1CCN(C(=O)COC(=O)CNC(=O)c2ccc(C(C)(C)C)cc2)CC1	none (no result: G9a block, BAZ2B block, Sfp inh)
O=C(NC(=S)Nc1nc(-c2ccc([N+](=O)[O-])cc2)cs1)c1ccco1	G9a block 25.1µM
Cc1ccc(OCc2ccc(C(=O)N3CCOCC3)cc2)cc1C	G9a block inconclusive, Sfp inh 35µM
CC(=O)c1cccc(NC(=O)c2c(N3CCCC3=O)c3cc(F)ccc3n2C)c1	G9a block inconclusive (no result: Sfp inh)
CCOc1ccc(Br)cc1S(=O)(=O)N1CCCN(C)CC1	G9a block 50.1µM
O=C(COc1ncnc2scc(-c3ccc(F)cc3)c12)NCc1ccco1	none (no result: G9a block)
COc1ccc(-c2c(O)c3cc(O)cc(O)c3oc2=O)cc1	none (no result: HP1b chromo inh, JMJD2A Tudor, G9a block, BAZ2B block)
Cc1ccnc(NC(=S)NC(=O)c2cccs2)c1	none
Cc1ccc(C(=O)CSc2ccc(-c3cccnc3)nn2)cc1	none
COc1ccc(-c2[nH]c(-c3cccc(OC)c3)nc2SCC(=O)NCc2ccco2)cc1	JMJD2A Tudor inconclusive, G9a block 18µM, BAZ2B block inconclusive
CN1CCc2c(sc(NC(=O)CS(=O)(=O)c3ccc(F)cc3)c2C(N)=O)C1	G9a block 50µM (no result: Sfp inh)
Nc1ccc2ccccc2c1N=Nc1ccccc1	HP1b chromo inh 12.6µM, JMJD2A Tudor 12.6µM (no result: G9a block, BAZ2B block, Sfp inh)
CCOc1cc(CNc2ccc(N3CCOCC3)cc2)cc(Br)c1OCC	HP1b chromo inh 44.7µM, JMJD2A Tudor 20µM, G9a block 25.1µM, BAZ2B block 17.8µM
COC(=O)[C@@]1(Cc2ccccc2)[C@H]2c3cc(C(=O)N4CCCC4)n(Cc4c(CO)[nH]cc(C)c4=O)c3C[C@H]2CN1C(=O)c1ccccc1	none (no result: HP1b chromo inh, JMJD2A Tudor, G9a block, BAZ2B block)
O=C(O)CN1C(=O)S/C(=C\c2cccnc2)C1=O	BAZ2B block 50µM, Sfp inh 56µM (no result: G9a block)
Cc1sc2ncnc(Sc3ccccc3C(=O)Nc3ccc(C#N)cc3)c2c1C	G9a block inconclusive
Cc1ccc(S(=O)(=O)CNC(=S)c2cccc(C)c2)cc1	HP1b chromo inh inconclusive, G9a block 10µM
Cc1ccc(C)c(S(=O)(=O)c2c(N)n(/N=C/c3ccco3)c3nc4ccccc4nc23)c1	G9a block 50µM, BAZ2B block inconclusive, Sfp inh 50µM
O=C(CNC(=O)c1ccccc1)NCC1COc2ccccc2O1 (centres undefined)	none
CCN1/C(=C/C=C/c2oc3ccc4ccccc4c3[n+]2CC)Oc2ccc3ccccc3c21	JMJD2A Tudor inconclusive, G9a block inconclusive, BAZ2B block inconclusive, Sfp inh 8.9µM
Fc1ccccc1CN1CCC(Cc2ccccc2)CC1	HP1b chromo inh inconclusive, JMJD2A Tudor 0.89µM, BAZ2B block inconclusive (no result: G9a block)
CN(C)CC/C=C1/c2ccccc2Sc2c(O)cc(Cl)cc21	JMJD2A Tudor inconclusive, G9a block 25.1µM, BAZ2B block inconclusive, Sfp inh inconclusive
COc1ccc(CCNC(=O)c2cc(Nc3cc(C)cc(C)c3)nc3ccccc23)cc1OC	none (no result: BAZ2B block, Sfp inh)
O=C(COc1ncnc2ccc(Br)cc12)N1CCOCC1	G9a block 1.1µM
c1ccc(CN2CCC(=NNc3nc4ccccc4[nH]3)CC2)cc1	JMJD2A Tudor inconclusive (no result: BAZ2B block)
O=C1C2=CC[C@H]3C(=O)N(C[C@@H]4CCCO4)C(=O)[C@@H]3[C@@H]2[C@H](O)[C@@H]2O[C@H]12	none (no result: HP1b chromo inh, JMJD2A Tudor, G9a block, BAZ2B block)
CCOC(=O)C1(C)NC(c2cccs2)C2C(=O)N(c3ccc(OC)cc3)C(=O)C21 (centres undefined)	JMJD2A Tudor 10µM
CC[C@H](C)[C@H](NC(=O)[C@H](CCC(=O)O)NC(=O)[C@H](CO)NC(=O)[C@@H](NC(=O)[C@H](C)N)C(C)C)C(=O)N[C@@H](CCC(N)=O)C(=O)N[C@@H](CC(C)C)C(=O)N[C@@H](CCSC)C(=O)N[C@@H](Cc1cnc[nH]1)C(=O)N[C@@H](CC(N)=O)C(=O)N[C@@H](CC(C)C)C(=O)NCC(=O)N[C@@H](CCCCN)C(=O)N[C@@H](Cc1cnc[nH]1)C(=O)N[C@@H](CC(C)C)C(=O)N[C@@H](C)C(=O)N[C@@H](CO)C(=O)N[C@H](C(=O)N[C@@H](CCC(=O)O)C(=O)N[C@@H](CCCNC(=N)N)C(=O)N[C@@H](CCSC)C(=O)N[C@@H](CCC(N)=O)C(=O)N[C@@H](Cc1c[nH]c2ccccc12)C(=O)N[C@@H](CC(C)C)C(=O)N[C@@H](CCCNC(=N)N)C(=O)N[C@@H](CCCCN)C(=O)N[C@@H](CCCCN)C(=O)N[C@@H](CC(C)C)C(=O)N[C@@H](CCC(N)=O)C(=O)N[C@@H](CC(=O)O)C(=O)N[C@H](C(=O)N[C@@H](Cc1cnc[nH]1)C(=O)N[C@@H](CC(N)=O)C(=O)N[C@@H](Cc1ccccc1)C(=O)O)C(C)C)C(C)C	none (no result: HP1b chromo inh, JMJD2A Tudor, G9a block, BAZ2B block)
CCN1C(=O)[C@H]2[C@H]3[C@H](O)[C@H](O)C/C(=N/O[C@@H](C)c4cn([C@H]5COC[C@H]5O)nn4)[C@@H]3CC[C@@H]2C1=O	none (no result: HP1b chromo inh, JMJD2A Tudor, G9a block, BAZ2B block)
CCCC(=O)NC(c1ccco1)c1c(O)ccc2ccccc12 (centres undefined)	G9a block 13µM
COc1ccccc1CNC(=O)C(Cc1ccccc1)NC(=O)c1ccccc1 (centres undefined)	none (no result: G9a block, BAZ2B block, Sfp inh)
COc1cc(/C=N/NC(=O)CCn2cnc(-c3ccccc3)c2-c2ccccc2)ccc1O	HP1b chromo inh inconclusive, JMJD2A Tudor 56µM, G9a block 45µM, BAZ2B block 45µM
CCCCCCC/C=N/Nc1nnc(Cc2ccccc2)c(=O)[nH]1	JMJD2A Tudor inconclusive, BAZ2B block inconclusive
O=C(CCNS(=O)(=O)c1ccc(Br)cc1)NC1CCCCC1	G9a block inconclusive
COc1ccc(Cl)cc1NC(=O)CN(C)Cc1cccs1	none
COc1ccccc1OCC(=O)Nc1ccc(N2CCOCC2)cc1N1CCOCC1	JMJD2A Tudor 89µM, G9a block inconclusive (no result: Sfp inh)
Cc1c(C)n(C)c2ccc(C(=O)NCCCN3CCN(C)CC3)cc12	JMJD2A Tudor inconclusive, G9a block inconclusive
OC(CN1CCN(c2ccccn2)CC1)Cn1c2ccc(Cl)cc2c2cc(Cl)ccc21 (centres undefined)	none
O=C(/C=C/c1cccnc1)c1ccc(F)c(F)c1	G9a block 40µM, Sfp inh 63µM
Cc1sc2ncnc(SC(C)C(=O)N3c4ccccc4Sc4ccccc43)c2c1C (centres undefined)	none
O=C(NCC1COc2ccccc2O1)c1cc(S(=O)(=O)N2CCOCC2)c(Cl)cc1Cl (centres undefined)	G9a block 32µM (no result: Sfp inh)
O=C(N/N=C/c1ccc([N+](=O)[O-])o1)c1cc2ccccc2o1	G9a block 50.1µM
CCC(O)(Cc1ccccn1)Cc1ccccn1	none (no result: G9a block, BAZ2B block, Sfp inh)
Cn1c2c(c(=O)n(C)c1=O)C(c1ccc(F)cc1)C(C#N)=C(N)O2 (centres undefined)	G9a block 45µM
C#CCSc1nnc(CNS(=O)(=O)c2ccc(Br)cc2)n1C	none
CN(Cc1ccco1)c1ncnc2ccc(-c3ccccc3Cl)cc12	JMJD2A Tudor inconclusive, Sfp inh inconclusive
CC/C(=N\Nc1nncc2ccccc12)c1ccc(F)cc1	G9a block 39.8µM
O=c1c(-c2ccc3c(c2)OCCO3)coc2cc(O)cc(O)c12	Sfp inh 20µM
CCOc1ccc(NC(=O)CSc2nc3c(c(=O)[nH]2)CCCC3)cc1	none (no result: Sfp inh)
COc1ccc2[nH]cc(CC(=O)O)c2c1	none
COc1cccc(CNC(=O)c2nn(-c3ccc(C)cc3)c(=O)c3c2c2ccccc2n3C)c1	none (no result: BAZ2B block, Sfp inh)
CCOC(=O)c1ccc(NC(=O)Nc2ccc(F)cc2)cc1	none
CCOC(=O)CNC(=O)O[C@H]1C(=O)c2cc(OC)ccc2O[C@@H]1c1ccc(OC)c(Br)c1	none (no result: HP1b chromo inh, JMJD2A Tudor, G9a block, BAZ2B block)

Compound activity: PubChem BioAssay, National Center for Advancing Translational Sciences (NCATS)
